Screening results deposited in PubChem BioAssay by Johns Hopkins Ion Channel Center.
Shown are actives, neighbours in structure and some others; about 2.4% of the full set was active somewhere.
TMEM16A inh: blocks the mouse calcium-activated chloride channel TMEM16A; Q8BHY3; HEK293 TMEM16A/YFP iodide influx fluorescence, ionomycin; normalized B-score (activity score, 25-100; higher = stronger inhibition) at 10 µM; actives 1.2% (n = 310,000);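 active = ratio plate-corrected score three or more library SD toward inhibition, starting fluorescence score within five deviations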;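 also: score derived from kinetic fluorescence span divided by baseline fluorescence per well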
CHT allo act: allosterically activates the human high affinity choline transporter. Q9GZV3. CHT-expressing cells, membrane potential dye, choline EC20; active compounds read high; LV-AA mutant CHT in HEK293 cells. B-score at 10 µM. actives 0.49% (n = 310,000). AID 488977;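 active = initial fluorescence not abnormally high and integrated response B-score, plate-corrected, over 3 SD above library mean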
Target sequence (Q9GZV3 whole entry, looked up): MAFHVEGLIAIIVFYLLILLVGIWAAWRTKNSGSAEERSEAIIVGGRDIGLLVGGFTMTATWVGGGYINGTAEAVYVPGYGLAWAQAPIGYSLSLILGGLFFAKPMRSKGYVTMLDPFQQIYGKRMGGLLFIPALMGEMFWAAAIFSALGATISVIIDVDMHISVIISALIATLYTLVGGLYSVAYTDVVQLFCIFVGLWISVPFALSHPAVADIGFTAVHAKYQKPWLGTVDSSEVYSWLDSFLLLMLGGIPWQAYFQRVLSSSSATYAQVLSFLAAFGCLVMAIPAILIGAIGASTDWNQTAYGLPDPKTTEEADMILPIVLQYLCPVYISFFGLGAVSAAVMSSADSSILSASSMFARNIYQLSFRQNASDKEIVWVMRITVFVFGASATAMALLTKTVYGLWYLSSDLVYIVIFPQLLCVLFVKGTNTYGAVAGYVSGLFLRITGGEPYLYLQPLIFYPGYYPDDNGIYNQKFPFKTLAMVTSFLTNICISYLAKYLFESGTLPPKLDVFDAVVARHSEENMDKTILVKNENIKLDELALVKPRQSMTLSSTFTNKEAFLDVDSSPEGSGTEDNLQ
CHT block: inhibitors of human choline transporter CHT. CHT-expressing cells, membrane potential dye, choline response; active compounds read low. B-score at 10 µM. actives 0.86% (n = 310,000). AID 488975;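 active = B-score over 3 SD under the library average, and starting fluorescence ratio not unusually high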;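 also: choline stimulus applied at its EC90 after an EC20 pre-addition; B-score computed on integrated fluorescence ratio after choline addition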
ANO1 activ: activates or potentiates the mouse TMEM16A chloride channel | B-score at 10 µM | actives 0.3% (n = 340,000) | Q8BHY3 | AID 623877 | HEK293 TMEM16A/YFP-H148Q/I152L, iodide quench fluorescence; active compounds read low;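 active = fluorescence-ratio B-score plate-corrected deviation score at least 3 library SD below zero, with starting fluorescence score within 5 deviations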;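 also: channel opened by trigger with iodide after compound preincubation; score built on the fluorescence ratio of max minus min over baseline; more negative score means more quench and so TMEM16A activation or potentiation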
CHT activ conf: confirmation of human choline transporter (CHT) activators; actives 91% (n = 2,500); AID 504833; CHT-expressing cells, membrane potential dye fluorescence (FDSS); % of choline EC20–EC90 response window; HEK293 expressing CHT LV-AA mutant; choline added at its EC20; shares compounds with CHT allo act; activation, % at 10 µM;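 active = primary screen active, with duplicate mean activation above negative control mean plus 3 SD, cut at about 11% in these data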
HEK293 MP dye: activity in parental HEK293 cells lacking CHT | actives 62% (n = 2,500) | membrane potential dye fluorescence (FDSS); measured after EC20 choline addition | shares compounds with CHT allo act | ratio readout change at 10 µM, hits read low;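 active = duplicate-averaged ratio beyond 3 SD from buffer wells, up or down, though filed actives are nearly all decreases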
Of the large screens only hits and unclear results are named; the others gave an inactive call (follow-up assays come after a bar, where shown).

Cc1nc2c(s1)sc1ccccc12	none
O=C(C[n+]1cc(-c2ccc(Br)cc2)n2c1CCCCC2)c1ccccc1	none | CHT activ conf 23 | HEK293 MP dye inactive
Cc1ccc2c(COC(=O)CC3Sc4ccccc4NC3=O)cc(=O)oc2c1C (configuration not stated)	none
CCOC(=O)c1cc(-c2ccccc2)nc2c1c(C)nn2-c1ccccn1	CHT allo act 8.6 | CHT activ conf inactive | HEK293 MP dye inactive
Cc1cc(C)c(S(=O)(=O)NCc2ccccn2)cc1C	none
Cc1cc(NCCCn2ccnc2)n2nc(C)c(-c3ccccc3)c2n1	CHT allo act 8.5 | CHT activ conf 47 | HEK293 MP dye -57
COC(=O)CNC(c1ccccc1)c1cc(Br)ccc1NC(=O)CNC(=O)OCc1ccccc1 (configuration not stated)	CHT allo act 6.3 | CHT activ conf 47 | HEK293 MP dye inactive
COc1ccc(Cl)cc1C(=O)N1CCC2(CC1)CC(=O)c1ccccc1O2	CHT allo act 9.62 | CHT activ conf inactive | HEK293 MP dye inactive
CCOC(=O)c1ccc(CC2S/C(=C(\C#N)C(C)=O)NC2=O)cc1 (configuration not stated)	none
COC(=O)c1c(NC(=O)C(C)(C)C)sc2c1CCN(Cc1ccccc1)C2	none
O=C(O)CCC(=O)Nc1nnc(C(F)(F)F)s1	none
COc1cccc(OCC(=O)NNC(=O)c2ccc3ccccc3c2O)c1	none (no result: TMEM16A inh, CHT allo act, CHT block)
CC[n+]1ccc(C[n+]2ccccc2)c2ccccc21	CHT allo act 11 | CHT activ conf 85 | HEK293 MP dye -87
c1cnc2c(c1)ccc1cccnc12	CHT allo act 6.63 | CHT activ conf 61.9 | HEK293 MP dye -105
CCN(CC)S(=O)(=O)c1ccc(C(=O)N2CCCCC2)cc1	none
Cc1cc(C)n2nc(C(=O)Nc3nccs3)nc2n1	none | CHT activ conf 54.1 | HEK293 MP dye -27.3
CN(C)C1=NC[C@H](Cc2ccccc2)N1CCC1CCCC1	none | CHT activ conf 27.0 | HEK293 MP dye inactive
CN(C(=O)CCc1ccccc1)c1nnc(-c2ccncc2)s1	CHT allo act 7.41 | CHT activ conf 28.1 | HEK293 MP dye -30.1
Cc1sc2nc(SCC(=O)N(C)Cc3ccccc3)n(-c3ccccc3)c(=O)c2c1C	none
COc1cccc(N2CCN(C(=O)c3ccc(CS(=O)c4ccc(Cl)cc4)o3)CC2)c1 (configuration not stated)	none | CHT activ conf 21.3 | HEK293 MP dye inactive
COc1ccc2c(c1)sc(N)[n+]2Cc1cc(C)cc2cccnc12	CHT allo act 9.55 | CHT activ conf 54.1 | HEK293 MP dye -37.7
COc1ccc(OC)c(NS(=O)(=O)c2ccc(N3CCCC3=O)cc2)c1	CHT allo act 9.1 | CHT activ conf 37 | HEK293 MP dye inactive
CC(=O)COc1ccccc1OC(=O)c1ccco1	none | CHT activ conf inactive | HEK293 MP dye inactive
Cc1c(C=O)c2ccccc2n1CCOc1ccccc1F	none
O=C1CCCCCCCCCC/C(=N\O)CCCO1	none | CHT activ conf 14.2 | HEK293 MP dye inactive
COc1ccc(-c2cc(C)no2)cc1S(=O)(=O)NCCc1ccco1	none
Cc1cc(C)n2nc(C(=O)N/N=C/c3ccco3)nc2n1	CHT allo act 7.05 | CHT activ conf 59.3 | HEK293 MP dye -60.4
COc1ccccc1OCC(=O)NCC(c1cccs1)N1CCOCC1 (configuration not stated)	none
CCOC(=O)N1CCN(c2cc(N3CCOCC3)c(F)cc2[N+](=O)[O-])CC1	none
CCOc1ccc(S(=O)(=O)Nc2nc3ccccc3nc2Cl)cc1	none
O=c1[nH]cnc2sc3c(c12)CCN(Cc1ccccc1)C3	none
COc1cccc(-n2cc(CNCc3cn(C)nc3-c3ccccc3F)cn2)c1	none
Cn1nc(CC(=O)N2CCN(c3ccccc3)CC2)c2ccccc2c1=O	none
O=C(Nc1ccc(S(=O)(=O)Nc2nccs2)cc1)c1ccc(F)cc1	none
CCN1CCCC1CNC(=O)Cn1nc(C)n2nc(-c3ccccc3)cc2c1=O (configuration not stated)	none
Cc1nc2ccccn2c1C(=O)N/N=C/c1cc(C)n(-c2ccc(Br)cc2)c1C	none | CHT activ conf 18 | HEK293 MP dye inactive
Cn1c(/C=N/n2cnnc2)nc2ccccc21	CHT allo act 6.5 | CHT activ conf 60 | HEK293 MP dye -48
C#CCOCCOCCOCCNc1nc(N2CCN(C(=O)CCCCCCCCCCNC(=O)[C@H]([C@@H](C)CC)n3cc(CCCCN=C(N)N)nn3)CC2)nc(N2CCN(C(=O)CCCCCCCCCCNC(=O)[C@H]([C@@H](C)CC)n3cc(CCCCN=C(N)N)nn3)CC2)n1	none (no result: ANO1 activ)
O=C1C2CC=C(Cl)CC2C(=O)N1CCC[n+]1cccc2ccccc21 (configuration not stated)	none | CHT activ conf 50.1 | HEK293 MP dye -25
CCOC(=O)c1cc(-c2ccncc2)nc2c1c(C)nn2C	none
O=C(CCNS(=O)(=O)c1ccccc1)NNC(=O)C1COc2ccccc2O1 (configuration not stated)	none
COc1ccc(/C=N/NC(=O)c2cccc(Br)c2)cc1Cn1cc(Cl)cn1	none
CC(C)c1ccccc1NC(=S)NCc1ccncc1	none
c1cncc(-c2nc(N3CCOCC3)c3ccccc3n2)c1	CHT allo act 8.12 | CHT activ conf 53.3 | HEK293 MP dye -48.9
CC1=NNC(=O)/C1=C\c1cn(-c2ccccc2)nc1-c1cccs1	none
COc1cccc(C2=Nn3c(nnc3-c3ccccc3O)SC2)c1	none
CC(=NCCCn1ccnc1)c1c(C)[nH]n(-c2ccc([N+](=O)[O-])cc2)c1=O	CHT allo act 7.79 | CHT activ conf 48.8 | HEK293 MP dye -44.5
CCCCOc1ccc(C(C)NC(=O)CCS(=O)(=O)Cc2ccc(C)cc2)cc1 (configuration not stated)	none
CCN(CC(=O)Nc1c(F)cccc1F)C(=O)C1CC(=O)N(c2ccc3c(c2)OCCO3)C1 (configuration not stated)	none
CCN(C(=O)COc1cccc2cccnc12)C1CCS(=O)(=O)C1 (configuration not stated)	none | CHT activ conf 52.2 | HEK293 MP dye -38.2
CN1/C(=C\C=[N+](C)c2ccccc2)C(C)(C)c2ccccc21	CHT allo act 8.1 | CHT activ conf 75 | HEK293 MP dye -24
CSc1nnc2c(n1)OC(C)=Nc1ccccc1-2	none | CHT activ conf 40.7 | HEK293 MP dye -40.6
COc1ccc(-c2csc(N(CCCN(C)C)C(=O)c3cccs3)n2)cc1	none | CHT activ conf 36.3 | HEK293 MP dye -43.4
COc1ccc2sc(C)[n+](C)c2c1	CHT allo act 11.3 | CHT activ conf 38.6 | HEK293 MP dye -30.3
Cc1ccc(S(=O)(=O)N2CCC(C(=O)OCC(=O)N(Cc3ccccc3)C(C)(C)C)CC2)cc1C	none
COc1ccc(C(=O)Nc2ccncc2)c(OC)c1	CHT allo act 6.59 | CHT activ conf 21.5 | HEK293 MP dye -55.9
